From PubChem BioAssay
Calls of active or inactive are those of the source.

Assays:
[1] = compound effects on lung adenocarcinoma cell viability – A549, calcein-AM fluorescence, 48 h, basal, profiling panel (AID 1162); conditions: higher = more signal
[2] = compound effects on differentiated 3T3-L1 adipocyte viability – cell-based, 3T3-L1 adipocytes, calcein-AM fluorescence, 48 h, basal, profiling panel (AID 1163); conditions: 3T3-L1 adipocytes viability, higher = more signal
[3] = compound effects on hepatocellular carcinoma cell viability – HepG2, calcein-AM fluorescence, 48 h, basal, profiling panel (AID 1164); conditions: higher = more signal
[4] = compound effects on multiple myeloma cell viability – MM1S, calcein-AM fluorescence, 48 h, basal, profiling panel (AID 1165); conditions: higher = more signal
[5] = calcein-AM signal in unstimulated myeloma cells – cell-based, calcein-AM fluorescence, 48 h, PK04 Diversity Set, profiling panel (AID 1166); conditions: RPMI8226 myeloma viability, higher = more signal;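 note: cells grown under basal conditions without added stimulus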
[6] = JC-1 mitochondrial signal, unstimulated HepG2 cells – cell-based, JC-1 fluorescence, 24 h, 100 nL compound, profiling panel (AID 1167); conditions: HepG2 mitochondrial potential, higher = more signal
[7] = JC-1 mitochondrial signal, unstimulated adipocytes – cell-based, JC-1 fluorescence, 3T3-L1 adipocytes, 24 h, 100 nL compound, profiling panel (AID 1168); conditions: JC-1 mitochondrial fluorescence, higher = more signal, called active from +8 up or from −8 down
[8] = JC-1 mitochondrial signal, unstimulated myeloma cells – cell-based, JC-1 fluorescence, RPMI8226, 24 h, 100 nL compound, profiling panel (AID 1169); conditions: JC-1 mitochondrial potential fluorescence, higher = more signal
[9] = JC-1 mitochondrial signal, unstimulated MM1S myeloma – cell-based, JC-1 fluorescence, 24 h, 100 nL compound, profiling panel (AID 1170); conditions: MM1S mitochondrial potential, higher = more signal
[10] = resazurin metabolic signal in A549 cells – cell-based, resazurin fluorescence, 24 h, PK04 Diversity Set, profiling panel (AID 1171); conditions: A549 viability, higher = more signal, called active from +8 up or from −8 down
Note: test concentration not given here.

SMILES	z-score [1]	z-score [2]	z-score [3]	z-score [4]	z-score [5]	z-score [6]	z-score [7]	z-score [8]	z-score [9]	z-score [10]
CC(CCN1CCCc2nc(C)c(C)cc21)=NOC[C@@H](C)[C@H](OCc1ccccc1)C(C)C	0.803	1.05	1.18	-2.37	0.0389	1.94	-0.584 (inactive)	0.395	-1.46	-0.602 (inactive)
COC(=O)C(C(=O)OC)C1CCCC(=O)C1 (stereo not given)	0.219	0.585	-0.526	-0.68	-1.34	-0.108	-0.078 (inactive)	0.753	1.15	-1.14 (inactive)
COC(=O)C1=C(C)N(Cc2ccccc2)C2=C3C(=O)OCC[C@@H]3[C@@](O)(C(=O)OC)C(=O)N2[C@@H]1c1ccccc1	1.62	-0.792	0.24	0.489	-0.755	1.85	-1.11 (inactive)	-0.391	-0.91	0.56 (inactive)
CC(C)=CCCC(C)=CCON=C1C[C@@H](O)[C@@H](O)[C@@H]2[C@@H]3C(=O)N(Cc4ccc5c(c4)OCO5)C(=O)[C@@H]3CC[C@@H]12	-0.0221	0.603	-0.53	-0.788	-0.327	-0.0991	0.581 (inactive)	0.0988	-0.909	0.25 (inactive)
CC(=O)OC[C@H]1O[C@H](CC=NOC[C@@H](O)[C@H]2O[C@@H]3OC(C)(C)O[C@@H]3[C@H]2O)C=C[C@@H]1OC(C)=O	0.873	-1	-0.188	0.494	-0.594	0.218	0.555 (inactive)	0.632	-0.527	0.0766 (inactive)
CC(C)(C)N1C(=O)[C@H]2[C@H]3[C@H](O)[C@H](O)CC(=NOC[C@@H](O)COCc4ccco4)[C@H]3CC[C@H]2C1=O	-0.0309	0.676	0.082	0.406	-0.139	-0.368	0.856 (inactive)	-0.631	-0.914	-0.679 (inactive)
COC(=O)[C@@H]1CC[C@H](C)[C@@H](c2ccc(Br)cc2)N1C[C@@H](O)CN=[N+]=[N-]	-0.618	0.379	-0.494	-0.682	-1.4	0.462	0.866 (inactive)	0.65	-0.553	0.0136 (inactive)
C#CCCCON=C1C[C@@H](O)[C@@H](O)[C@@H]2[C@@H]3C(=O)N([C@@H](C)c4ccccc4)C(=O)[C@@H]3CC[C@@H]12	0.241	-0.532	-0.47	-0.597	-0.337	-0.998	-0.377 (inactive)	0.462	-0.968	-0.378 (inactive)
O=C1C2=CC[C@H]3C(=O)N(c4ccc(F)cc4F)C(=O)[C@H]3[C@H]2[C@H](O)[C@@H]2O[C@H]12	-0.463	-0.438	0.0658	-0.486	-0.397	-0.276	-0.191 (inactive)	0.0423	0.556	-0.0843 (inactive)
COC(=O)[C@@H]1CC[C@H](C)[C@@H](c2ccc(Br)cc2)N1C[C@H](O)CN=[N+]=[N-]	0.128	0.878	-0.671	0.572	-0.878	-0.0153	-0.416 (inactive)	-0.443	0.75	-0.624 (inactive)
Cc1ccc(C(C)C)n1C(=O)OC(C)(C)C	1.88	0.0856	0.577	0.547	0.228	-0.503	0.499 (inactive)	0.68	0.196	-1.47 (inactive)
CC(C)=CCCC(C)=CCON=C1C[C@@H](O)[C@@H](O)[C@@H]2[C@@H]3C(=O)N(c4cccc(Oc5ccccc5)c4)C(=O)[C@@H]3CC[C@H]12	0.0267	-0.796	0.285	-1.97	0.504	-0.253	0.496 (inactive)	-0.203	-0.907	0.533 (inactive)
O=C1C=C[C@@H](O)[C@@H]2[C@@H]3C(=O)N(C4CCCCC4)C(=O)[C@@H]3CC[C@@H]12	-0.0763	0.351	-0.602	-1.88	-2.19	1.23	-0.58 (inactive)	-0.733	-1.54	0.269 (inactive)
CC(CCN1CCc2nc(-c3ccccc3)c(-c3ccccc3)cc2C1)=NOC(C)CN1CCCc2nc(C)c(C)cc21 (stereo not given)	1.23	0.301	0.69	-2.9	-0.616	6.43	-1.28 (inactive)	-0.866	-0.881	0.289 (inactive)
CCOC(=O)CCN1C(=O)[C@H]2[C@H]3[C@H](O)[C@H](O)CC(=NOCC=C(C)CCC=C(C)C)[C@@H]3CC[C@H]2C1=O	-0.0606	-0.218	-0.124	0.232	-0.0685	-0.651	-0.204 (inactive)	-0.225	-0.251	-0.23 (inactive)
C#CCCCON=C1C[C@@H](O)[C@@H](O)[C@@H]2[C@@H]3C(=O)N(C4CCCCC4)C(=O)[C@@H]3CC[C@@H]12	-0.205	-0.117	-0.139	0.183	-1.94	-1.32	-0.462 (inactive)	-0.0811	0.431	-0.255 (inactive)

SMILES	z-score [1]	z-score [2]	z-score [3]	z-score [4]	z-score [5]	z-score [6]	z-score [7]	z-score [8]	z-score [9]	z-score [10]
CC(=O)OC[C@H]1O[C@H](CC=NO[C@@H](C)c2cn([C@H](CO)Cc3ccccc3)nn2)C=C[C@@H]1OC(C)=O	-1.04	-0.0628	-0.453	0.548	-0.812	-0.174	-0.538 (inactive)	0.15	-0.76	0.095 (inactive)
COC(=O)[C@@H]1CC[C@H](C)[C@@H](c2ccc(C)cc2)N1C(=O)c1ccc(C=NOC[C@H]2O[C@H](c3ccccc3)C=C[C@@H]2Oc2ccc(OC)cc2)cc1	-0.798	-0.36	-0.195	0.248	-0.537	2.64	-2.02 (inactive)	0.833	0.0359	0.307 (inactive)
CO[C@H]1COC(=O)CC=C[C@@H](C)COC(=O)[C@H]2CCCN2C(=O)CC=C[C@H]1C	1.22	-0.429	0.707	0.462	0.18	0.722	0.00299 (inactive)	0.418	0.748	-0.823 (inactive)
COc1ccc(OC[C@@H](CO)OC)cc1	0.677	0.363	0.647	0.124	-0.342	-0.15	-0.321 (inactive)	0.104	0.674	-0.551 (inactive)
COC(=O)[C@@H]1CC[C@H](C)[C@@H](c2ccc(C)cc2)N1C(=O)c1ccc(C=NO[C@@H](C)c2cc(-c3c(C)cc(C)cc3C)no2)cc1	0.203	-0.576	1.38	-0.56	0.148	3.24	0.161 (inactive)	0.239	-0.749	-0.462 (inactive)
CSCC[C@@H]1NC(=O)CC=C[C@@H](C)COC(=O)[C@H](C)COC1=O	0.137	0.641	0.929	0.434	0.798	1.16	0.766 (inactive)	0.0761	0.975	-0.365 (inactive)
CC(C)=NOC[C@@H](O)[C@H]1O[C@@H]2OC(C)(C)O[C@@H]2[C@H]1O	0.112	-1.53	0.139	-0.112	-0.0588	-0.00334	-1.09 (inactive)	-1.01	0.661	-0.871 (inactive)
CC(C)=NO[C@@H](C)c1cn([C@H](CO)Cc2ccccc2)nn1	0.308	0.343	1.17	0.182	-0.428	0.614	0.0209 (inactive)	0.386	0.514	-1.35 (inactive)
COc1cccc([C@H]2Oc3ccc(OC)cc3C(=NO[C@@H](C)c3cc(-c4c(C)cc(C)cc4C)no3)[C@@H]2O)c1	-0.744	-0.583	-1.08	-1.38	-0.845	-2.54	-2.31 (inactive)	0.118	0.463	0.321 (inactive)
COC(=O)[C@H](C)NC(=O)CCC1CC(OC(=O)NCc2cccc3ccccc23)CC2(CCCC(COC(=O)NCc3cccc(C(F)(F)F)c3)O2)O1 (stereo not given in full)	0.826	-0.508	-0.918	-3.11	-0.0274	-0.707	0.733 (inactive)	-0.742	-0.905	-1.16 (inactive)
OC[C@H]1O[C@H](C#Cc2ccccc2)C=C[C@@H]1O	-0.259	0.0466	0.457	-3.41	-1.26	0.552	-0.397 (inactive)	0.607	-0.673	-0.852 (inactive)
O=C1[C@H]2[C@H]3[C@H](O)[C@H](O)CC(=NO[C@@H]4O[C@H](CO)[C@@H](O)[C@H](O)[C@H]4O)[C@@H]3CC[C@H]2C(=O)N1c1cccc(Oc2ccccc2)c1	0.161	-0.45	-0.593	0.365	-0.815	-0.655	-0.349 (inactive)	-0.277	-0.229	0.39 (inactive)
COc1ccc(OC[C@H]2CN3[C@@H](CC[C@@H](C)[C@@H]3c3ccc(Br)cc3)C(=O)O2)cc1	-0.0668	0.0118	-0.227	0.829	-1.2	-0.057	-0.187 (inactive)	0.979	0.381	-0.914 (inactive)
C[C@@H]1CC[C@@H](C(=O)O)N[C@H]1c1cccc(N2CCOCC2)c1	1.03	-0.219	0.0881	0.401	1.07	1.66	0.631 (inactive)	-0.157	-0.144	0.148 (inactive)
COC(=O)[C@H](C)NC(=O)CCC1CC(OC(=O)NCc2cccc3ccccc23)CC2(CCCC(COC(=O)NCCOc3ccccc3)O2)O1 (stereo not given in full)	-0.13	0.151	-1.24	-3.37	-3.01	-0.234	-0.198 (inactive)	-0.458	-0.463	1.33 (inactive)
CC(CCN1CCCCc2nc(C)c(C)cc21)=NO[C@@H](C)c1cc(-c2c(C)cc(C)cc2C)no1	1.08	0.531	0.148	-2.9	-3.77	4	0.159 (inactive)	-0.831	-1.74	2.06 (inactive)
